From PubChem BioAssay AID1159580 (chemical genetic matrix, 2015)
Where “and” joins values, the source holds several entries; their conditions need not be identical. Equal entries are not always repeated. Hit rate of the full screen: of about 5,500 compounds, about 2,000 (36%) were called active. About 18% were inconclusive and are not listed. No stated cut-off is given here; in the data, active means normalized growth mostly below about 0.91 (no sharp cut-off); inconclusive means no clear call, values can overlap the other calls; inactive means mostly above about 0.92. The list shows a part of the results.

Assay: chemical genetic growth profiling, strain panel (AID 1159580);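 further: tested at 20 µM; growth read once vehicle control cultures reached saturation at 30 °C; 1 = growth at the plate median or of vehicle wells; lower values mean less growth of the strain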
Conditions: S. cerevisiae deletion strains, growth OD

Measured: normalized growth

C[C@]12C=CC(=O)C=C1CCC1C2[C@@H](O)C[C@@]2(C)C1CC[C@]2(O)C(=O)CO (stereo not given in full)
inactive: locus YAL021C, strain ccr4, active compounds read low 1 | locus YAL026C, strain drs2, active compounds read low 0.992 | locus YAL030W, strain snc1, active compounds read low 0.993 | locus YBL061C, strain skt5, active compounds read low 0.999 | locus YBR009C, strain hhf1, active compounds read low 0.993 | locus YBR021W, strain FUR4, active compounds read low 0.979 | locus YBR023C, strain chs3, active compounds read low 1 | locus YBR171W, strain sec66, active compounds read low 1.01 | locus YBR229C, strain ROT2, active compounds read low 0.99 | locus YBR231C, strain swc5, active compounds read low 0.991 | locus YBR279W, strain paf1, active compounds read low 1 | locus YCL011C, strain gbp2, active compounds read low 1.01 | locus YCL016C, strain dcc1, active compounds read low 0.988 | locus YCL029C, strain bik1, active compounds read low 0.985 | locus YCL061C, strain MRC1, active compounds read low 1.01 | locus YCL069W, strain vba3, active compounds read low 0.981 | locus YCR088W, strain abp1, active compounds read low 0.994 | locus YDL005C, strain med2, active compounds read low 0.999 | locus YDL035C, strain GPR1, active compounds read low 0.998 | locus YDL040C, strain nat1, active compounds read low 0.995 | locus YDL074C, strain BRE1, active compounds read low 1.01 | locus YDL101C, strain DUN1, active compounds read low 0.99 | locus YDL134C, strain PPH21, active compounds read low 0.986 | locus YDL185W, strain tfp1, active compounds read low 0.974 | locus YDL192W, strain arf1, active compounds read low 0.985 | locus YDR001C, strain nth1, active compounds read low 0.997 | locus YDR069C, strain doa4, active compounds read low 0.996 | locus YDR101C, strain arx1, active compounds read low 0.983 | locus YDR137W, strain rgp1, active compounds read low 1.03 | locus YDR150W, strain NUM1, active compounds read low 0.998 | locus YDR159W, strain sac3, active compounds read low 1 | locus YDR162C, strain NBP2, active compounds read low 0.992 | locus YDR195W, strain ref2 0.969 | locus YDR297W, strain sur2, active compounds read low 0.99 | locus YDR318W, strain mcm21, active compounds read low 0.979 | locus YDR334W, strain swr1, active compounds read low 0.992 | locus YDR335W, strain msn5, active compounds read low 0.996 | locus YDR388W, active compounds read low 0.98 | locus YDR392W, strain spt3, active compounds read low 0.953 | locus YDR502C, strain sam2, active compounds read low 0.992 | locus YEL003W, strain gim4, active compounds read low 0.982 | locus YEL037C, strain rad23, active compounds read low 0.989 | locus YEL061C, strain CIN8 (second series), active compounds read low 0.99 | locus YEL061C, strain CIN8, active compounds read low 0.997 | locus YER015W, strain faa2, active compounds read low 1 | locus YER016W, strain bim1, active compounds read low 1 | locus YER110C, active compounds read low 0.975 | locus YER111C, strain swi4, active compounds read low 0.999 | locus YER155C, strain BEM2 (second series), active compounds read low 1.01 | locus YER155C, strain BEM2, active compounds read low 0.978 | locus YER167W, strain BCK2, active compounds read low 0.987 | locus YFR010W, strain ubp6, active compounds read low 0.997 | locus YGL078C, strain dbp3, active compounds read low 0.998 | locus YGL086W, strain mad1, active compounds read low 1 | locus YGL167C, strain pmr1, active compounds read low 1.01 | locus YGL173C, strain kem1, active compounds read low 0.989 | locus YGL227W, strain vid30, active compounds read low 0.993 | locus YGL240W, strain doc1, active compounds read low 0.99 | locus YGL248W, strain PDE1, active compounds read low 0.99 | locus YGL253W, strain hxk2, active compounds read low 0.991 | locus YGR135W, strain pre9, active compounds read low 0.995 | locus YGR229C, strain SMI1, active compounds read low 0.993 | locus YGR252W, strain gcn5, active compounds read low 1.06 | locus YHR013C, strain ard1, active compounds read low 1.01 | locus YHR027C, strain rpn1, active compounds read low 0.995 | locus YHR030C, strain SLT2, active compounds read low 0.992 and 1.01 | locus YHR079C, strain IRE1 (second series), active compounds read low 0.977 | locus YHR079C, strain IRE1, active compounds read low 1 | locus YHR094C, strain hxt1, active compounds read low 0.978 | locus YHR129C, strain ARP1, active compounds read low 1.02 | locus YHR142W, strain chs7, active compounds read low 0.99 | locus YHR200W, strain rpn10, active compounds read low 0.981 | locus YIL066C, strain RNR3, active compounds read low 0.989 | locus YIL073C, strain SPO22, active compounds read low 0.946 | locus YIL125W, strain kgd1, active compounds read low 0.982 | locus YIR030C, strain dcg1, active compounds read low 0.984 | locus YJL092W, strain hpr5, active compounds read low 0.995 | locus YJL095W, strain BCK1 (second series), active compounds read low 1 | locus YJL095W, strain BCK1, active compounds read low 1.01 | locus YJL115W, strain asf1, active compounds read low 0.99 | locus YJL129C, strain trk1, active compounds read low 0.977 | locus YJL134W, strain LCB3, active compounds read low 0.988 | locus YJL154C, strain vps35, active compounds read low 0.998 | locus YJL164C, strain tpk1, active compounds read low 0.989 | locus YJL166W, strain qcr8, active compounds read low 0.979 | locus YJL168C, strain set2, active compounds read low 0.983 | locus YJL187C, strain SWE1 (second series), active compounds read low 0.984 | locus YJL187C, strain SWE1, active compounds read low 0.991 | locus YJR043C, strain POL32, active compounds read low 0.998 | locus YJR066W, strain TOR1, active compounds read low 0.942
